We go through 62 compounds from the antibiotic and cytotoxicity screens of Wong et al. (2023).

Each structure is given as a SMILES string. About 1,500 (3.8%) of roughly 39,000 compounds were called active. The sample holds actives, similar compounds and a random draw of the others, so the mix is not that of the screen.

The experiment deals with HSkMC (human skeletal muscle cells). Put plainly: cytotoxicity call (relative viability < 0.9). Conditions: 10 µM.
`C[C@@H]1CCCCO[C@@H](CN(C)C(=O)Cc2ccccc2)[C@@H](C)CN([C@H](C)CO)C(=O)c2cc(NC(=O)Cc3ccccc3)ccc2O1`: the cytotoxicity call is “inactive”.
Consider `C[C@H](CO)N1C[C@H](C)[C@H](CN(C)CC2CCCCC2)Oc2c(NC(=O)c3nc4ccccc4s3)cccc2C1=O`, for which the cytotoxicity call is “inactive”.
To `CO[C@H]1CN(C)C(=O)c2ccc(NC(C)=O)cc2OC[C@@H](C)N(S(=O)(=O)c2cn(C)cn2)C[C@@H]1C` belongs “inactive”.
The entry for `C[C@@H]1CCCCO[C@H](CN(C)Cc2ccc(C(F)(F)F)cc2)[C@H](C)CN([C@@H](C)CO)C(=O)c2cc(NS(=O)(=O)c3ccc(F)cc3)ccc2O1` is “active”; for `CCCCOCCOc1ccc(-c2ccc3c(c2)/C=C(/C(=O)Nc2ccc([S@@](=O)Cc4cncn4CCC)cc2)CCCN3CC(C)C)cc1` it is “active”.
The entry for `C[C@@H]1CN([C@H](C)CO)C(=O)c2cc(C#CC3(O)CCCC3)cnc2O[C@@H]1CN(C)C(=O)C1CCCCC1` is “inactive”.
Regarding `C[C@H](CO)N1C[C@H](C)[C@@H](CN(C)Cc2cccc(C(=O)Nc3ccccc3N)c2)OCc2ccccc2-c2c(n(C)c3ccccc23)C1=O`, the cytotoxicity call is “inactive”.
Regarding `C[C@@H]1CN([C@H](C)CO)C(=O)Cc2cc(NS(=O)(=O)c3ccc(Cl)cc3)ccc2O[C@@H]1CN(C)Cc1ccc(Cl)c(Cl)c1`, the cytotoxicity call was “active”.
The entry for `C[C@@H]1CN([C@H](C)CO)C(=O)Cc2cc(NC(=O)Nc3ccc(C(F)(F)F)cc3)ccc2O[C@@H]1CN(C)Cc1ccc(Oc2ccccc2)cc1` is “active”; for `COc1ccc(C#Cc2ccc([C@@H]3[C@H]4CN(S(=O)(=O)c5cn(C)cn5)CCCCN4[C@H]3CO)cc2)cc1` it is “inactive”; for `C[C@@H]1CCCCO[C@H](CN(C)Cc2ccc(Cl)c(Cl)c2)[C@@H](C)CN([C@H](C)CO)C(=O)c2cc(NS(=O)(=O)c3ccc(F)cc3)ccc2O1` it is “inactive”.
The entry for `Cc1noc(C)c1NC(=O)N(C)C[C@@H]1Oc2ccc(NC(=O)c3ccncc3)cc2CC(=O)N([C@H](C)CO)C[C@H]1C` is “inactive”; for `C[C@H](CO)N1C[C@H](C)[C@@H](CN(C)Cc2ccc(Oc3ccccc3)cc2)Oc2ccc(NS(=O)(=O)c3ccc(F)cc3)cc2CC1=O` it is “inactive”; for `C[C@@H]1CN([C@@H](C)CO)S(=O)(=O)c2ccc(-c3cccnc3)cc2O[C@H]1CN(C)CC1CCOCC1` it is “inactive”.
Take `C[C@@H]1CCCCO[C@@H](CN(C)Cc2ccc(Cl)c(Cl)c2)[C@@H](C)CN([C@H](C)CO)C(=O)c2cc(NC(=O)CCCN(C)C)ccc2O1`: the cytotoxicity call was “inactive”.
To `Cc1ccc(S(=O)(=O)Nc2ccc3c(c2)C(=O)N([C@H](C)CO)C[C@H](C)[C@@H](CN(C)Cc2ccc(C(F)(F)F)cc2)O3)cc1` belongs “inactive”.
With `C#CCN(O[C@@H](/C=C/[C@@H](O)Cc1ccccc1)C1CC1)[C@@H](Cc1ccc(-n2cc(CCC(=O)NO)nn2)cc1)C(=O)OC`, the cytotoxicity call is “inactive”.
`C[C@@H]1CN([C@@H](C)CO)C(=O)c2cccc(NC(=O)Nc3ccccc3)c2O[C@H]1CN(C)Cc1ccc(Oc2ccccc2)cc1`: the cytotoxicity call is “inactive”.
Consider `C[C@H]1CN([C@@H](C)CO)C(=O)c2cc(NC(=O)Nc3cccc4ccccc34)ccc2O[C@@H]1CN(C)Cc1ccc(-c2ccccc2)cc1`, for which the cytotoxicity call was “active”.
The entry for `COc1ccc(S(=O)(=O)N(C)C[C@@H]2Oc3cc(C4=CCCC4)ccc3S(=O)(=O)N([C@H](C)CO)C[C@@H]2C)cc1` is “inactive”.
With `Cc1ccc(S(=O)(=O)N(C)C[C@H]2OCCCC[C@@H](C)Oc3ccc(NS(C)(=O)=O)cc3C(=O)N([C@H](C)CO)C[C@H]2C)cc1`, the cytotoxicity call was “inactive”.
To `O=C(C[C@H]1C=C[C@H](NC(=O)CN2CCOCC2)[C@@H](CO)O1)NC1CCCCC1` belongs “inactive”; to `C[C@H]1CN([C@@H](C)CO)S(=O)(=O)c2ccc(C#Cc3ccccc3F)cc2O[C@H]1CN(C)C(=O)c1ccc2c(c1)OCO2`, “inactive”; to `C[C@@H]1CN([C@H](C)CO)C(=O)c2cccc(NC(=O)Nc3ccc(C(F)(F)F)cc3)c2O[C@@H]1CN(C)C(=O)Nc1ccc2c(c1)OCO2`, “inactive”.
The entry for `COc1ccc(S(=O)(=O)N(C)C[C@H]2Oc3ccc(NC(=O)Nc4cccc5ccccc45)cc3C(=O)N([C@@H](C)CO)C[C@@H]2C)cc1` is “inactive”; for `C[C@H](CO)N1C[C@H](C)[C@@H](CN(C)Cc2ccc(Oc3ccccc3)cc2)Oc2ccc(NC(=O)Nc3ccc(C(F)(F)F)cc3)cc2C1=O` it is “active”.
The entry for `COc1ccc(S(=O)(=O)Nc2ccc3c(c2)C(=O)N([C@@H](C)CO)C[C@@H](C)[C@H](CN(C)Cc2ccc(C(F)(F)F)cc2)OCCCC[C@H](C)O3)cc1` is “active”.
For the compound `COc1ccc(S(=O)(=O)N(C)C[C@@H]2Oc3ncc(C#CC(C)(C)O)cc3C(=O)N([C@H](C)CO)C[C@@H]2C)cc1`, the cytotoxicity call was “inactive”.
To `NC(=O)N1CCc2n[nH]c(C(=O)N3CCOCC3)c2C1` belongs “inactive”.
In the case of `C(=N\c1ccccc1)/c1ccc(Oc2ccccc2)cc1`, the cytotoxicity call was “inactive”.
With `COc1ccc(S(=O)(=O)N(C)C[C@@H]2Oc3ccc(NC(=O)CCCN(C)C)cc3C(=O)N([C@H](C)CO)C[C@@H]2C)cc1`, the cytotoxicity call is “inactive”.
The entry for `C[C@@H]1CN([C@@H](C)CO)C(=O)Cc2cc(NC(=O)Nc3cccc4ccccc34)ccc2O[C@@H]1CN(C)S(=O)(=O)c1cccs1` is “inactive”; for `CS(=O)(=O)Cc1nc2ccccc2oc1=O` it is “inactive”.
The entry for `Cc1cc(-c2ccc(N=Nc3ccc4c(S(=O)(=O)[O-])cc(S(=O)(=O)[O-])c(N)c4c3O)c(C)c2)ccc1N=Nc1ccc2c(S(=O)(=O)[O-])cc(S(=O)(=O)[O-])c(N)c2c1O.[Na+].[Na+].[Na+].[Na+]` is “active”.
Regarding `COc1ccc(NC(=O)N(C)C[C@H]2Oc3ccc(NC(=O)C4CC4)cc3C(=O)N([C@H](C)CO)C[C@H]2C)cc1`, the cytotoxicity call is “inactive”.
To `O=C(O)CCN1CCCCCC1=O` belongs “inactive”.
Turning to `C[C@@H]1CN([C@H](C)CO)C(=O)Cc2cc(NC(=O)C3CC3)ccc2O[C@@H]1CN(C)C(=O)Nc1ccc2c(c1)OCO2`, the cytotoxicity call is “inactive”.
The entry for `C[C@@H]1O[C@@H](O[C@@H]2CC[C@@]3(C)[C@@H](CC[C@]4(C)[C@@H]3CC=C3[C@@H]5CC(C)(C)CC[C@]5(C(=O)O[C@@H]5O[C@H](CO[C@@H]6O[C@H](CO)[C@@H](O)[C@H](O)[C@H]6O)[C@@H](O)[C@H](O)[C@H]5O)CC[C@]34C)[C@]2(C)CO)[C@H](O)[C@H](O[C@@H]2OC[C@@H](O)[C@H](O)[C@H]2O)[C@H]1O` is “inactive”.
The entry for `C[C@@H]1CN([C@@H](C)CO)C(=O)c2cc(NS(=O)(=O)c3ccc(Cl)cc3)ccc2O[C@@H](C)CCCCO[C@H]1CN(C)Cc1ccc(C(F)(F)F)cc1` is “active”; for `COc1ccc2cc(S(=O)(=O)N[C@H](CC(=O)N[C@H](Cc3ccc(CN4[C@H](C)CCC[C@@H]4C)cc3)C(=O)N(C)C(C)C)c3ccc4c(c3)OCO4)ccc2c1` it is “inactive”; for `Cc1ccc(S(=O)(=O)N(C)C[C@H]2Oc3ncc(Br)cc3C(=O)N([C@H](C)CO)C[C@H]2C)cc1` it is “inactive”.
The entry for `Cc1ccc(S(=O)(=O)Nc2ccc3c(c2)CC(=O)N([C@@H](C)CO)C[C@H](C)[C@H](CN(C)CC2CC2)O3)cc1` is “inactive”; for `C[C@H]1CN([C@@H](C)CO)C(=O)c2cc(NS(=O)(=O)c3ccc(Cl)cc3)ccc2O[C@H]1CN(C)Cc1ccc(Oc2ccccc2)cc1` it is “active”.
Take `COc1ccc(NC(=O)N(C)C[C@@H]2OCc3cnnn3CCCC(=O)N([C@H](C)CO)C[C@@H]2C)c(OC)c1`: the cytotoxicity call is “inactive”.
To `CC/1=C(CCC(=O)O)/C/2=C/c3[nH]c(c(c3CCC(=O)O)C)/C=C/3\N=C(/C=C/4\N=C(\C=C1/N2)C(=C4C)C=C)C(=C3C)C=C` belongs “inactive”; to `COCC#Cc1cnc2c(c1)C(=O)N([C@H](C)CO)C[C@H](C)[C@H](CN(C)C(=O)Nc1ccccc1OC)O2`, “inactive”.
To `C[C@@H]1CCCCO[C@H](CN(C)S(=O)(=O)c2cn(C)cn2)[C@@H](C)CN([C@@H](C)CO)C(=O)c2cc(NC(=O)Nc3cccc4ccccc34)ccc2O1` belongs “inactive”; to `C[C@@H]1CN([C@H](C)CO)C(=O)Cc2cc(NS(=O)(=O)c3ccc(Cl)cc3)ccc2O[C@@H]1CN(C)Cc1ccc(Oc2ccccc2)cc1`, “active”; to `C[C@@H]1CN([C@H](C)CO)C(=O)c2cc(NC(=O)Nc3ccc(C(F)(F)F)cc3)ccc2O[C@@H]1CN(C)Cc1ccc(-c2ccccc2)cc1`, “active”.
To `CCOc1cc2ncc(C#N)c(Nc3ccc(OCc4ccccn4)c(Cl)c3)c2cc1NC(=O)/C=C/CN(C)C` belongs “active”; to `Cc1noc(C)c1S(=O)(=O)N(C)C[C@H]1Oc2ccc(NC(=O)Cn3cnnn3)cc2C(=O)N([C@H](C)CO)C[C@H]1C`, “active”; to `COc1ccc(S(=O)(=O)N(C)C[C@H]2OCCCC[C@@H](C)Oc3ccc(NC(=O)Nc4ccccc4)cc3C(=O)N([C@@H](C)CO)C[C@@H]2C)cc1`, “inactive”.
`CN(C)CCCNC(=O)C[C@H]1C=C[C@@H](NS(=O)(=O)c2ccccc2)[C@@H](CO)O1`: the cytotoxicity call was “inactive”.
To `COc1ccc(NC(=O)Nc2ccc3c(c2)C(=O)N([C@@H](C)CO)C[C@H](C)[C@@H](CN(C)C(=O)Cc2ccccc2)OCCCC[C@@H](C)O3)cc1` belongs “inactive”; to `Cc1noc(C)c1NC(=O)N(C)C[C@@H]1Oc2ccc(NC(=O)Cn3cnnn3)cc2CC(=O)N([C@@H](C)CO)C[C@H]1C`, “inactive”.
Consider `C[C@H](CO)N1C[C@H](C)[C@@H](CN(C)C(=O)c2ccccn2)Oc2cc(C#Cc3ccc(F)cc3)ccc2S1(=O)=O`, for which the cytotoxicity call was “inactive”.
As to `C[C@@H]1CCCCO[C@@H](CN(C)Cc2ccc(Cl)c(Cl)c2)[C@@H](C)CN([C@@H](C)CO)C(=O)c2cc(NC(=O)Nc3ccc4c(c3)OCO4)ccc2O1`, the cytotoxicity call is “active”.
For `C[C@H]1CN([C@@H](C)CO)C(=O)Cc2cc(NS(C)(=O)=O)ccc2O[C@@H]1CN(C)Cc1ccc(C(=O)O)cc1`, the cytotoxicity call is “inactive”.
To `C[C@@H]1CCCCO[C@@H](CN(C)C(=O)c2ccccc2)[C@H](C)CN([C@H](C)CO)C(=O)c2cc(NC(=O)Nc3cccc4ccccc34)ccc2O1` belongs “inactive”.
To `C=CC[C@H](CC(=O)N(CCO)Cc1ccccc1)C(=O)N[C@H](COC(=O)[C@@H](CC=C)Cc1ccc(F)cc1)Cc1c[nH]c2ccccc12` belongs “inactive”; to `C[C@@H]1CN([C@@H](C)CO)C(=O)Cc2cc(NC(=O)CCC(F)(F)F)ccc2O[C@@H]1CN(C)S(=O)(=O)c1ccccc1`, “inactive”.
Consider `CC12CCC3c4ccc(O)cc4CCC3C1CCC2OC(=O)CCC1CCCC1` (configuration not stated), for which the cytotoxicity call is “active”.
